Many of the other results were omitted from the sample, so hits are more common in it than they were.
Integrin act MD = qHTS for Activators of Integrin-Mediated Alleviation for Muscular Dystrophy; alpha7betagal myoblasts, beta-gal FDG fluorescence, 48 h; Potency, µM (doses to about 38.3 µM), usual class: activators; hit rate 0.064% among 350,000; AID 624291, 2012; note: nearly all actives have a fitted effect of over 60% in size
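alpha7betagal+/- myoblasts (passage 13, 250/well) treated 48 h at 37C with compounds at 1:260 dilution of DMSO stock. Lysed, then beta-galactosidase activity read as FDG fluorescence (ex 480/em 540) after 30 min, with pre-read for autofluorescence.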
ClpP mod = qHTS Assay for Activators of ClpP. ATP-dependent Clp protease proteolytic subunit (Bacillus subtilis (strain 168)), P80244. purified B. subtilis ClpP, FRET peptide cleavage, 20 min. Potency, µM (doses to about 57.5 µM). hit rate 1.9% among 340,000. AID 651965, 2013; active = well fitted falling curve with a large enough effect; inconclusive = small, poorly fitted or top-dose-only effect; inactive = no such curve, though single readings can be large or run the other way; note: the source files actives as falling curves though it sought activators and does not explain the sign; nearly all actives have a fitted effect of over 65% in size
Target sequence (P80244 whole entry, looked up): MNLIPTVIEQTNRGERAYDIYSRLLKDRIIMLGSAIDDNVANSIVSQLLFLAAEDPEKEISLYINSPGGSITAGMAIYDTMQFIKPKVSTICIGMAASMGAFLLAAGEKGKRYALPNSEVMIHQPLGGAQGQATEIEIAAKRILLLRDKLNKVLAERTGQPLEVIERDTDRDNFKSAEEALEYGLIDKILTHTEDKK
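Purified B. subtilis ClpP, 10 microg/mL final in Tris/HCl pH8 with KCl, BSA, glycerol and Tween-20, cleaved an Abz/nitrotyrosine-quenched decapeptide. Fluorescence (ex 320, em 430) was read at 0 and 20 min at room temperature. Delta was normalized to 5.8 microM ADEP and DMSO/no-enzyme controls.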
USP2a inh = qHTS Assay for Inhibitors of Ubiquitin-specific Protease USP2a Using CHOP2 as the Reporter | USP2 core, Ub-CHOP2 coupled fluorogenic reporter, 485/531 | Potency, µM (top dose mostly 38.3 µM), usual class: inhibitors | hit rate 0.01% among 330,000 | AID 463254, 2010
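USP2 core (10nM final) preincubated 30min RT with compound in 20mM Tris-HCl pH 8.0, 2mM CaCl2, 2mM beta-mercaptoethanol, 0.05% CHAPS; 25nM Ub-CHOP2 plus 25nM reporter substrate added, fluorescence (Ex485/Em531) read after 60min.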
Eya2 inh = qHTS Assay for Inhibitors of the Phosphatase Activity of Eya2; hit rate 0.006% among 330,000; Potency, µM (doses to about 76.9 µM), actives largely listed as inhibitors; recombinant Eya2, OMFP fluorescence dephosphorylation (OMFP is methylfluorescein phosphate)
Target sequence (O00167 whole entry, looked up): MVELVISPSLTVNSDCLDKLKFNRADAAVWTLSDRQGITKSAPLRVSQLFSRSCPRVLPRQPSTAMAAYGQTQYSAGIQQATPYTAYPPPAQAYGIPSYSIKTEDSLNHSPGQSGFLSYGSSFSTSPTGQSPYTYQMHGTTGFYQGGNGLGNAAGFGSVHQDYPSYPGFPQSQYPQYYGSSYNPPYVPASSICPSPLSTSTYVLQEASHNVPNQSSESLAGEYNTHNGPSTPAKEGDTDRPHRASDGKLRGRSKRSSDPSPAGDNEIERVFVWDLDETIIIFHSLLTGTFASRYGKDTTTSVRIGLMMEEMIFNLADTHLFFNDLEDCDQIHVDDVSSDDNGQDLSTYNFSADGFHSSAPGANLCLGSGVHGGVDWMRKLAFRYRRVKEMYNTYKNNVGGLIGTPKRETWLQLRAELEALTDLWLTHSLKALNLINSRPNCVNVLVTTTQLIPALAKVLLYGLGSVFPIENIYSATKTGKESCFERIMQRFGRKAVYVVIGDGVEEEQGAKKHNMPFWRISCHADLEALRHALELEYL
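Eya2 (0.2 uM) preincubated 10 min at ambient with compound, then OMFP substrate added at 50 uM; 10 min reaction in 50 mM HEPES pH 7.5, 50 mM NaCl, 5 uM MgCl2, 0.05% BSA, 1 mM DTT. Fluorescence read at Ex 485/Em 525 nm.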
p53 reactivator = qHTS assay for re-activators of p53 using a Luc reporter; Potency, µM (series often up to 92.2 µM), most hits filed as activators; AID 504706, 2011; H1299 p53-A138V BP100-luciferase reporter, luminescence, 24 h; hit rate 0.063% among 320,000; note: nearly all actives have a fitted effect of over 45% in size
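p53-null H1299 cells stably carrying temperature-sensitive p53-A138V and a BP100-luciferase reporter were pinned with compounds (4-point, 1:5 series) and held 24 hrs at 37 deg C. Luminescence was read 10 min after detection reagent.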
MmCpn inh = Inhibitors of TCP-1 ring complex (TRiC) of Methanococcus maripaludis (MmCpn): qHTS; hit rate 0.031% among 330,000; Chaperonin Mm-Cpn (Methanococcus maripaludis); AID 504842, 2011; purified Mm-Cpn ATPase, ADP Transcreener TR-FRET; Potency, µM (doses to about 76.9 µM), most hits filed as inhibitors; note: nearly all actives have a fitted effect of over 80% in size
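ATP (10 uM final) was added to archaeal chaperonin (25 nM final) after 10 min exposure to test compound at 37°C; after 30 min further incubation, ADP was detected by competitive TR-FRET.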
A number is an active result; . = inactive; ? = inconclusive; / = not tested or not shown; ! = repeats disagree; [ ] = dose if it differs, or a comment. Unless noted, calls come from the whole dose curve; as a rule, active = well fitted curve in the direction sought with a large enough effect; inconclusive = small, poorly fitted or top-dose-only effect, or another doubt; inactive = no such curve, though single readings can be large; an effect the other way counts as inactive or inconclusive.

SMILES	Integrin act MD	ClpP mod	USP2a inh	Eya2 inh	p53 reactivator	MmCpn inh
CCCN(CCC)CCCNC(=O)c1cc2c(=O)[nH]c3ccccc3c2n1C	.	.	.	.	.	.
COc1cc(Cl)c(C)cc1NC(=O)CCCN1C(=O)CCC1=O	.	.	.	.	.	.
CCc1cccc(C)c1NC(=O)Cn1ccn(-c2cccc(OC)c2)c(=O)c1=O	/	.	/	/	/	/
CC1(C)NC(=O)N(CC(O)CNC23CC4CC(CC(C4)C2)C3)C1=O (centres undefined)	.	28µM	.	.	.	.
O=C(Cn1c(=O)[nH]c2ccccc2c1=O)N1CCN(c2cccc(Cl)c2)CC1	.	31.6µM	.	.	.	.
COc1ccc(C(=O)COc2ccccc2C#N)cc1	.	.	.	.	32µM	.
COCc1cc(=O)n2[nH]c(C)cc2n1	.	18µM	.	.	.	.
CCOC(=O)c1c(NC(=O)C2C3C=CC(C3)C2C(=O)O)sc2c1CCC(CC)C2 (centres undefined)	.	25µM	.	.	.	.
Cc1ccc(S(=O)(=O)c2nnn3c2nc(NCc2ccccc2)c2sccc23)cc1	/	20µM	/	/	/	/
COc1ccc(-c2ccc(-c3noc(C(C)C)n3)c(OC)n2)cc1	.	.	.	.	.	.
CCCC(c1nnnn1CC(=O)OCC)N(Cc1cc2c(C)cc(C)cc2[nH]c1=O)C1CCCC1 (centres undefined)	.	?	.	.	.	.
COc1ccc(C2C(C#N)C(C#N)N3CCCN23)cc1 (centres undefined)	.	31.6µM	.	.	.	.
O=C(CSc1ncn[nH]1)Nc1ccccc1C(=O)O	.	.	.	.	.	.
O=C(COc1ccc(Br)cc1)Nc1ccc(-c2nnc(-c3ccco3)o2)cc1	.	10µM	.	.	?	.
CCOC(=O)Nc1oc2ccccc2c(=O)c1C	.	5.01µM	.	.	.	.
COc1ccc(N2CCN(CCCNC(=O)Cn3c(-c4cccs4)cc4ccccc43)CC2)cc1	/	.	/	/	/	/
OC(C[n+]1ccccc1Cl)c1ccccc1 (centres undefined)	/	.	/	/	/	/
O=c1c(S(=O)(=O)c2ccccc2)cn(Cc2cccc(F)c2)c2cc(N3CCCC3)c(F)cc12	/	.	/	/	/	/
Cc1cccc(C2Nc3ccccc3C(=O)N2c2ccc(F)cc2)n1 (centres undefined)	.	32µM	.	.	.	.
Cc1nc(NC(=S)NC(=O)COc2ccccc2Cl)ccc1Br	.	28µM	.	.	.	.
CN(C)c1ccc(/C=C/c2ccnc3ccccc23)c(F)c1	/	.	/	/	/	/
Cc1cc2nc(-c3cccnc3SCC(=O)NCc3ccco3)[nH]c2cc1C	.	15.8µM	.	.	?	.
CCOC(=O)N1CCN(C(=O)c2cnn3c(C)c(Cc4ccc(C)cc4)c(C)nc23)CC1	.	?	.	.	.	.
COCCn1c(=N)c(S(=O)(=O)c2ccc(F)cc2)cc2c(=O)n3ccccc3nc21	.	.	.	.	.	.
O=C(Cc1ccccc1)Nc1ccc2oc(-c3cccnc3)nc2c1	.	28µM	.	.	.	?
SMILES	Integrin act MD	ClpP mod	USP2a inh	Eya2 inh	p53 reactivator	MmCpn inh
O=c1oc2c3c4c(cc2c2c1CCC2)OCCN4CCC3	.	17.8µM	.	.	.	.
Clc1nc(-c2ccccn2)nc2scc(-c3ccccc3)c12	.	28.2µM	.	.	11.2µM	.
COc1ccc(OC)c(NCc2nnc(-c3ccccc3)o2)c1	.	/	.	.	.	.
Cc1ccccc1NC(=O)C1CC(=O)N(c2ccc3c4c(cccc24)CC3)C1 (centres undefined)	.	.	.	?	.	.
CNC(=S)N(CCc1cccc(C)c1)Cc1cc2cc(OC)c(OC)cc2[nH]c1=O	.	?	.	.	.	.
Cc1ccc(C)c(Nc2nc3c(S(=O)(=O)c4ccc(Br)cc4)nnn3c3ccsc23)c1	/	28.2µM	/	/	/	/
COc1ccc(-c2sc3ccc(N4CCOCC4)cc3c2C#CCO)cc1	.	.	.	.	.	.
Cc1ccc(NC(=O)CSc2nc(O)cc(=O)n2-c2ccc(C)cc2)cc1	.	.	?	.	.	.
COc1nc(C)ccc1-c1noc(-c2ccccn2)n1	.[7.66 µM]	.	.	.	?	.
CC(=O)Nc1ccc2[nH]c(C)cc(=O)c2c1	.	32µM	.	.	.	.
CCc1ccc2c(CN3CCN(S(=O)(=O)c4ccccc4F)CC3)cc(=O)oc2c1	.	/	.	.	.	.
COc1cccc(C2C(C#N)=C(C)NC3=C2C(=O)CC(C)(C)C3)c1 (centres undefined)	.	25.1µM	.	.	.	.
CCCCCNC(=O)c1c[nH]c2ccc(S(=O)(=O)N3CCC4(CC3)OCCO4)cc2c1=O	.	16µM	.	.	.	.
CC1=C(C(=O)OC(C)C)C(c2ccc(N(C)C)cc2)C2=C(CC(C)(C)CC2=O)N1 (centres undefined)	.	.	.	.	.	.
CCc1ccc(NC(=O)c2nc(SCc3ccccc3F)ncc2Cl)cc1	/	.	/	/	/	/
CCOC(=O)C1CCN(c2nc(-c3ccc(Br)cc3)cs2)CC1	/	/	/	/	/	.
CCn1c(=O)cc(SCC(=O)NCCc2ccc(Cl)cc2)c2ccccc21	/	.	/	/	/	/
COc1ccccc1-n1c(-c2ccc(NS(C)(=O)=O)cc2)n[nH]c1=S	.	28µM	.	.	.	.
O=C(Nc1ccc2ccccc2c1)c1nc(S(=O)(=O)Cc2ccccc2F)ncc1Cl	/	.	/	/	/	/
Cc1cccc(-c2csc(N3CCC(C(N)=O)CC3)n2)c1	/	/	/	/	/	.
O=C(COC(=O)Cn1cc(C(F)(F)F)ccc1=O)Nc1ccc(Br)cc1F	.	25µM	.	.	.	.
Cc1cc(/C=C/c2c(C)cnc3ccccc23)ccc1N(C)C	/	.	/	/	/	/
COc1ccccc1N1CCN(CCN2C(=O)C3CCCCN3C2=O)CC1 (centres undefined)	.	31.6µM	.	.	.	.
COc1cc(-c2nnc(SCC(=O)Nc3cccc(C#N)c3)o2)cc(OC)c1OC	/	.	/	/	/	/
CCCN1CNc2c(c(=O)[nH]c(=S)n2CCc2cccc(Cl)c2)C1	/	.	/	/	/	/
CC(C)(C)c1cc(C(=O)N/N=C/c2ccc(O)cc2)n(-c2ccccc2)n1	.	32µM	.	.	.	.
O=C(C[n+]1csc2ccccc21)c1ccc(O)c(O)c1	/	.	/	/	/	/
CC1(C(=O)Nc2cccc(-n3cnnn3)c2)Cc2ccccc2C(=O)O1 (centres undefined)	.	35µM	.	.	.	.

Bioassay records as filed in PubChem.
